KB-V1 cytotox: kills drug-selected multidrug resistant KB-V1 cells. KB-V1 MDR cells viability, CellTiter-Glo, 72 h. Potency, µM (series often up to 46.1 µM), most hits filed as cytotoxic. 3.4% of 400,000 active. AID 1347076; note: nearly all actives have a fitted effect of over 60% in size
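KB-V1, DMEM (no phenol red) + 10% FBS; cpd pin-transferred, titration series; 72 h, 37 degrees C; CellTiter-Glo, luminescence. Data normalized, curve-fit.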
SW480 rereplic: DNA re-replication induction in SW480 cells. 1.8% of 340,000 active. SW480 DNA re-replication, Hoechst DNA content imaging, 48 h. Potency, µM (doses to about 46.1 µM), hits mostly activators; note: nearly all actives have a fitted effect of over 55% in size
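Cells (250 per well) received 23 nL compound or DMSO by pin tool and were kept 48 hr at 37 C, 5% CO2. Nuclei were then stained with Hoechst for 40 min and scanned for DNA content.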
KB-3-1 tox: kills parental KB-3-1 adenocarcinoma cells | KB-3-1 viability, CellTiter-Glo ATP luminescence, 72 h | Potency, µM (titrated, usually from 46.1 µM), actives largely listed as cytotoxic | 1.4% of 400,000 active; note: nearly all actives have a fitted effect of over 60% in size
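Parental KB-3-1 adenocarcinoma cells in phenol-red-free DMEM with 10% FBS were pin-treated with compounds at several concentrations, incubated 72 h at 37 °C, and viability read by CellTiter-Glo luminescence; concentration-effect curves were fitted after normalization.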
MCF10A rerep: inducers of DNA re-replication in MCF 10A breast cells; AID 624296; 2.9% of 350,000 active; Potency, µM (titrated, usually from 46.1 µM), hits mostly activators; MCF 10A DNA re-replication, Hoechst nuclear intensity, 48 h; note: nearly all actives have a fitted effect of over 50% in size
ELG1 DNA repair: ELG1-dependent DNA repair inhibition; HEK293T ELG1-luciferase reporter, luminescence, 16 h; DNA damage induced by 5-fluorouridine; 2.3% of 330,000 active; Potency, µM (series often up to 46.1 µM), actives largely listed as inhibitors; note: nearly all actives have a fitted effect of over 55% in size
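Luminescence from the luciferase reporter, measured 30 min after ONE-Glo reagent at room temperature, was the read-out. Beforehand, 2,000 cells per well were exposed for 16 hr at 37 °C to 5-fluorouridine together with compound or vehicle.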
Of the large screens only hits and unclear results are named; the others gave an inactive call; ! = not confirmed by another sample. A selection: hits, their analogues and other compounds. The true share with any hit is near 8.1%. Calls come from the whole dose curve; as a rule, active = well fitted curve in the direction sought with a large enough effect; inconclusive = small, poorly fitted or top-dose-only effect, or another doubt; inactive = no such curve, though single readings can be large; an effect the other way counts as inactive or inconclusive.

CC1(C)Cc2c(cnn2-c2ccccc2)-c2c1c1ccccc1n2CC(O)CCl (stereo not given)	KB-V1 cytotox inconclusive, KB-3-1 tox inconclusive, MCF10A rerep inconclusive, ELG1 DNA repair 26µM
CN1CCCN(C(=O)c2ccc(Cl)c(S(=O)(=O)N(C)c3ccccc3)c2)CC1	KB-V1 cytotox inconclusive, MCF10A rerep 20.6µM
CC(C)C[C@H]1CN=C(Nc2ccccc2)N1CC1CCC(C(C)(C)C)CC1 (stereo not given in full)	KB-V1 cytotox inconclusive, MCF10A rerep inconclusive, ELG1 DNA repair inconclusive
Cc1ccc(C(=O)c2sc(Nc3ccc(F)cc3)nc2N)c(C)c1	none (no result: SW480 rereplic, MCF10A rerep, ELG1 DNA repair)
COCCCNC(=O)C1CCCN(c2ncnc3onc(C)c23)C1 (stereo not given)	none (no result: SW480 rereplic, MCF10A rerep, ELG1 DNA repair)
Cc1cc(Br)ccc1OCCn1ccnc1	KB-V1 cytotox 16µM
CCOc1ccccc1NC(=O)COC(=O)C12CC3CC(CC(O)(C3)C1)C2	none
C=CCn1c(=O)/c(=C/c2ccc(Cl)cc2)s/c1=C(\C#N)c1nnc2n1CCCCC2	MCF10A rerep inconclusive (no result: KB-V1 cytotox, KB-3-1 tox, ELG1 DNA repair)
CC(=O)Nc1cccc(NC(=O)C2(c3cccs3)CCOCC2)c1	none (no result: SW480 rereplic, MCF10A rerep, ELG1 DNA repair)
Cc1cccc2cc(CN(CCCO)C(=O)Nc3ccc(Cl)cc3)c(=O)[nH]c12	KB-V1 cytotox inconclusive, KB-3-1 tox inconclusive, ELG1 DNA repair 21µM
CC(=O)CSc1nc2ccc(Nc3nc(N4CCOCC4)nc(N4CCOCC4)n3)cc2s1	KB-V1 cytotox inconclusive, SW480 rereplic inconclusive, KB-3-1 tox inconclusive, ELG1 DNA repair inconclusive
Cc1cccc(OC(=O)c2ccc3c(=O)n4c(nc3c2)CCC4)c1	none (no result: SW480 rereplic, MCF10A rerep, ELG1 DNA repair)
COc1ccc(-c2oc3cccnc3c2/C=C/c2ccc(OC)c(OC)c2)cc1	SW480 rereplic 1.6µM, MCF10A rerep inconclusive, ELG1 DNA repair inconclusive
Nc1ncc(-c2nnnn2-c2ccc(Cl)cc2)c(-c2ccc(Cl)cc2)n1	KB-V1 cytotox 6.5µM, SW480 rereplic 2.9µM, KB-3-1 tox 5.2µM, MCF10A rerep inconclusive
O=[N+]([O-])c1ccc(N(CC2CO2)S(=O)(=O)c2ccccc2)cc1 (stereo not given)	ELG1 DNA repair inconclusive
COc1ccc(S(=O)(=O)Nc2cccc3c2O[C@H](CN(C)S(=O)(=O)c2ccc(F)cc2)[C@H](C)CN([C@H](C)CO)C3=O)cc1	none
COc1cc(OC)c(OC)cc1/C=C/c1nc2ccccc2o1	none (no result: SW480 rereplic, MCF10A rerep, ELG1 DNA repair)
CCCCC[C@H]1CN(CCc2ccccc2)C(=O)[C@@H]1CC(=O)NCc1ccc(OC)cc1	KB-V1 cytotox 18µM!, KB-3-1 tox inconclusive
COc1cc2c(cc1OC)CN(C(=O)c1ccc(Cl)c(S(=O)(=O)N3CCCC3)c1)CC2	KB-V1 cytotox 20.6µM, MCF10A rerep inconclusive, ELG1 DNA repair inconclusive
COc1ccc(C2=Nc3ccccc3N(C(=O)c3cnccn3)C2C(=O)NC2CCCC2)cc1 (stereo not given)	none (no result: SW480 rereplic, MCF10A rerep, ELG1 DNA repair)
C[C@H](CO)N1C[C@H](C)[C@@H](CN(C)S(C)(=O)=O)Oc2ccc(NS(=O)(=O)c3ccccc3)cc2C1=O	KB-V1 cytotox inconclusive, SW480 rereplic inconclusive, MCF10A rerep inconclusive
O=C(C[C@@H]1C/C=C\CC[C@@H](Cc2ccc(F)cc2)C(=O)OC[C@@H](Cc2ccccc2)NC1=O)NCCO	none
O=C(N/N=C/c1ccc([N+](=O)[O-])o1)c1cc(-c2ccncc2)nc2ccccc12	KB-V1 cytotox inconclusive, SW480 rereplic inconclusive, KB-3-1 tox inconclusive, MCF10A rerep 5.01µM, ELG1 DNA repair inconclusive
O=C(C1=C[C@@H](c2ccc3c(c2)OCO3)C[C@@H](OCCCCO)O1)N1CCN(Cc2ccc3c(c2)OCO3)CC1	MCF10A rerep inconclusive
CCN(CC(=O)Nc1cccc(OC)c1)C(=O)c1cccc(S(=O)(=O)N2CCc3ccccc32)c1	KB-V1 cytotox 18.4µM, KB-3-1 tox inconclusive
CCOC(=O)c1c(SCCN2CCCC2)n(-c2ccccc2)c(=S)n(-c2ccccc2)c1=O	SW480 rereplic 6.51µM, MCF10A rerep 4.61µM (no result: ELG1 DNA repair)
Cc1ccccc1N(C)C1=N[S+](=O)([O-])c2ccccc21	none (no result: SW480 rereplic, MCF10A rerep, ELG1 DNA repair)
COc1ccc2cc(CO)c3cc(OC)c(OC)cc3c2c1	KB-V1 cytotox inconclusive, ELG1 DNA repair 8.2µM
COc1ccc(CCNC(=O)c2ccc(NC(=O)CC3SC(N4CCCC4)=NC3=O)cc2)cc1OC (stereo not given)	none (no result: ELG1 DNA repair)
Cc1ccc2nc3cc([N+](=O)[O-])cc([N+](=O)[O-])c3cc2c1	KB-V1 cytotox inconclusive, SW480 rereplic 0.651µM, KB-3-1 tox inconclusive, MCF10A rerep inconclusive
